Data on 15 molecules can be found in PubChem BioAssay (Tox21).

Assay [1] can be described thus: qHTS assay to identify small molecule agonists of the hypoxia (HIF-1) signaling pathway - cell viability counter screen (AID 1224844; calls by dose curve; also: nearly all actives have a fitted effect of over 50% in size; also: potency is read from the fitted curve at half-maximal effect). The method, boiled down:
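Cells (HRE-bla ME-180, 2,000 per well) sat 5 hrs at 37C, got compound for 17 hrs, were read for CCF4-AM FRET, and were finally lysed with CellTiter-Glo for a 30 min room-temperature luminescence read.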

A short description of assay [2]: qHTS assay to identify small molecule agonists of the hypoxia (HIF-1) signaling pathway (AID 1224846; active = well fitted activation curve with a large enough effect in the signal ratio in the repeat runs, not every such curve was filed as active; the % refers to the signal ratio). The method, boiled down:
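A low-serum medium (0.5% dialyzed FBS) holding 2,000 HRE-bla ME-180 cells per well is preincubated for 5 hrs, dosed with compounds by pintool, and kept a further 17 hrs at 37C, 5% CO2 before CCF4-AM FRET detection of beta-lactamase.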

Assay [3] is described as follows: qHTS assay to identify small molecule agonists of H2AX - cell viability counter screen (AID 1224847; calls by dose curve; also: nearly all actives have a fitted effect of over 30% in size; also: potency is read from the fitted curve at half-maximal effect). The gist of the method: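 Cytotoxicity counter screen in wild-type CHO-K1 cells: a 3 hr compound treatment at 37C across 15 concentrations, followed by CellTiter-Glo luminescence to gauge viable cells.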
Background: In qHTS, concentration-response curves come from the screen itself.

A short description of assay [4]: qHTS RealTime-Glo MT Cell Viability Assay in HepG2 cells - 24 hour (AID 1224867). Also: nearly all actives have a fitted effect of over 50% in size. The method, boiled down: (§1)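 Cell number in HepG2 cultures estimated from NanoLuc luminescence generated by metabolic reduction of a prosubstrate by living cells. The homogeneous, nonlytic format allowed repeated reads at 0, 8, 16, 24, 32 and 40 h of compound exposure.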
A short description of assay [5]: qHTS RealTime-Glo MT Cell Viability Assay in HEK293 cells - 32 hour (AID 1224868). Also: nearly all actives have a fitted effect of over 50% in size. Also: potency is read from the fitted curve at half-maximal effect. The method, boiled down:
(§2)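 Homogeneous bioluminescent viability format in HEK293 cells (600 cells/well). Following 5 h at 37 C/5% CO2, 23 nL compound was pintooled; the signal was measured repeatedly during 40 h incubation.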

Assay [6] is described as follows: A CellTox Green Cytotoxicity Assay to monitor cytotoxicity in HEK293 cells - 0 hour (AID 1224869). Also: nearly all actives have a fitted effect of over 50% in size. The gist of the method:
(§3)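 Fluorescence intensity, read at 0, 8, 16, 24, 32 and 40 h of compound treatment, reflected dye binding to DNA of dead HEK293 cells; compounds (23 nL, DMSO) were added 5 h after plating cells with reagent.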

Assay [7] can be described thus: qHTS RealTime-Glo MT Cell Viability Assay in HepG2 cells - 40 hour (AID 1224870). Also: nearly all actives have a fitted effect of over 50% in size. The gist of the method:
(§4)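 HepG2 cells mixed with RealTime-Glo MT reagents (NanoLuc plus cell-permeant prosubstrate) were seeded at 600 cells/well, incubated 5 h at 37 C/5% CO2, then pinned with compounds in DMSO; nonlytic luminescence tracked viability during 40 h treatment.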

A short description of assay [8]: A CellTox Green Cytotoxicity Assay to monitor cytotoxicity in HEK293 cells - 40 hour (AID 1224871). Also: nearly all actives have a fitted effect of over 45% in size. The method, boiled down: as §3
The nature of assay [9]: qHTS RealTime-Glo MT Cell Viability Assay in HEK293 cells - 16 hour (AID 1224872). Also: nearly all actives have a fitted effect of over 50% in size. Also: potency is read from the fitted curve at half-maximal effect. The gist of the method:
as §2

Assay [10] is described as follows: qHTS RealTime-Glo MT Cell Viability Assay in HepG2 cells - 8 hour (AID 1224873). Also: nearly all actives have a fitted effect of over 55% in size. The gist of the method: as §4
Assay [11] can be described thus: qHTS RealTime-Glo MT Cell Viability Assay in HEK293 cells - 40 hour (AID 1224874). Also: nearly all actives have a fitted effect of over 50% in size. Also: potency is read from the fitted curve at half-maximal effect. The conditions noted are these: RealTime-Glo luminescence; max response: active compounds read low. The gist of the method:
(§5)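 Viable HEK293 cells reduce a cell-permeant prosubstrate; the product diffuses out and is consumed by NanoLuc in the medium to give light. Compounds went in after a 5 h incubation and plates were read over the treatment course.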

The nature of assay [12]: A CellTox Green Cytotoxicity Assay to monitor cytotoxicity in HEK293 cells - 24 hour (AID 1224875). Also: nearly all actives have a fitted effect of over 45% in size. The method, boiled down:
as §3

Assay [13] is described as follows: A CellTox Green Cytotoxicity Assay to monitor cytotoxicity in HepG2 cells - 16 hour (AID 1224876). Also: nearly all actives have a fitted effect of over 45% in size. Also: potency is read from the fitted curve at half-maximal effect. The method, boiled down: (§6)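 Using 1536-well format, dye-containing HepG2 suspension was seeded, allowed 5 h at 37 C/5% CO2, dosed by pintool with compounds, positive and negative controls, and imaged for fluorescence across 40 h.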
The nature of assay [14]: qHTS RealTime-Glo MT Cell Viability Assay in HepG2 cells - 32 hour (AID 1224877). Also: nearly all actives have a fitted effect of over 55% in size. The gist of the method: as §1
Assay [15] in a line: A CellTox Green Cytotoxicity Assay to monitor cytotoxicity in HepG2 cells - 24 hour (AID 1224878). Also: nearly all actives have a fitted effect of over 45% in size. Also: potency is read from the fitted curve at half-maximal effect. The method, boiled down:
as §6

Assay [16] can be described thus: A CellTox Green Cytotoxicity Assay to monitor cytotoxicity in HepG2 cells - 40 hour (AID 1224879). Also: nearly all actives have a fitted effect of over 40% in size. Also: potency is read from the fitted curve at half-maximal effect. The gist of the method:
as §6

A short description of assay [17]: qHTS RealTime-Glo MT Cell Viability Assay in HEK293 cells - 0 hour (AID 1224880). The gist of the method:
as §5

Assay [18] can be described thus: qHTS assay to identify small molecule agonists of H2AX (AID 1224845; active = well fitted activation curve with a large enough effect in the signal ratio in the repeat runs, not every such curve was filed as active; the % refers to the signal ratio). The gist of the method: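 Wild-type CHO-K1 cells plated overnight, then exposed 3 hr at 37C to compounds at 15 concentrations (0.76% DMSO). Lysed, then HTRF anti-pH2AX(S139)-cryptate/anti-H2AX-d2 detection after 24 hr at room temperature; emissions 665 and 620 nm.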
Assay [19] is described as follows: qHTS assay to identify small molecule antagonists of the estrogen related receptor (ERR) signaling pathway from Tox21 library (AID 1224848). Also: nearly all actives have a fitted effect of over 50% in size. Also: potency is read from the fitted curve at half-maximal effect. The gist of the method:
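Cells: ERR line, 2,000/well; 6 h preincubation 37 C/5% CO2. Cpd in DMSO via pin tool; 18 h, 37 C. ONE-Glo, 30 min RT, luminescence.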

A short description of assay [20]: qHTS assay to identify small molecule agonists of the estrogen related receptor (ERR) signaling pathway from Tox21 library (AID 1224849; calls by dose curve; also: nearly all actives have a fitted effect of over 15% in size). The conditions noted are these: ERR reporter cell line, ONE-Glo luciferase, 18 h; at 92.4 µM (top of the series) unless noted. The method, boiled down: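 Screening used an NTP-provided ERR luciferase cell line. Compounds in DMSO were added 6 h after seeding and left 18 h at 37 C before a 30 min ONE-Glo step and luminescence reading.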

Unmarked numbers belong to inactive results. Inconclusive results are not listed. Calls of active or inactive are those of the source. Unless noted, calls follow the shape of the dose curve; as a rule, active = well fitted curve in the direction sought with a large enough effect in the repeat runs; inconclusive = weak or mixed curves; inactive = no such curve, though single readings can be large; an effect the other way counts as inactive or inconclusive.
% is scaled to controls: 0 for no effect and ±100 for the full control effect.

In the case of `COC(=O)CS`, the Potency result in assay [1], in assay [3], in assay [4], in assay [5], in assay [6] and in [7] was “inactive” in each case. Moreover, the Potency entry in [8], in assay [9], in assay [10], in [12], in assay [13] and in [14] was “inactive” throughout. For the same molecule, the Potency entry in assay [15], in [16] and in assay [17] was “inactive” each time. In addition, the result in [2] was inactive. For the same molecule, the max response in assay [11] was 0.933%.
Regarding `O=C1NCCN1CCO`, the Potency entry in assay [1], in assay [3], in assay [4], in assay [5], in [6] and in assay [7] was “inactive” each time. Further, the Potency entry in assay [8], in [9], in [10], in assay [12], in assay [13] and in [14] was “inactive” in each case. In addition, the Potency result in assay [15], in [16] and in assay [17] was “inactive” throughout. Also, in assay [2], the call was inactive. Besides, the max response in [11] is 15.9%.
Take `O=C(Nc1cccc2c(=O)cc(-c3nn[nH]n3)oc12)c1ccc(OCCCCc2ccccc2)cc1`: the Potency in assay [1] was 5.35 µM (active). Besides, the Potency result in assay [18], in [3], in [5], in assay [6], in assay [7] and in assay [8] was “inactive” each time. Also, the Potency entry in [9], in assay [10], in [12] and in [14] was “inactive” each time. For the same molecule, the max response in assay [11] was -0.852%.
Regarding `CC(C)(C)C(=O)C(=O)O`, the Potency entry in assay [1], in assay [18], in [3], in assay [4], in assay [6] and in [7] was “inactive” in each case. The Potency entry in [8], in assay [9], in assay [10], in assay [13], in [14] and in [15] was “inactive” in each case. The Potency result in [17] is “inactive”. The max response in assay [11] is 0.984%.
For the molecule `CCOC(C)=O`, the Potency result in assay [1], in [18], in assay [3], in assay [4], in assay [5] and in assay [6] was “inactive” each time. In addition, the Potency result in assay [7], in assay [9], in assay [10], in assay [12], in assay [13] and in assay [14] was “inactive” each time. Besides, the Potency result in assay [15], in assay [16] and in [17] was “inactive” each time. In [11], the max response was 0.693%.
On to `CC(=O)OCCN(CCOC(C)=O)c1ccc(N=Nc2ccc([N+](=O)[O-])cc2C#N)cc1`, for which the Potency entry in assay [1], in [4], in [6], in assay [12], in assay [13] and in [14] was “inactive” in each case. Further, the Potency entry in assay [15] and in [16] was “inactive” each time. Besides, the outcome in assay [2] was inactive. Further, the Potency in [3] was 50.5 µM (active); in assay [19], 61.1 µM (active). For the same molecule, in [20], the activity change, positive = activation is -46.9%.
As to `Cc1[nH]cnc1CN1CCc2c(c3ccccc3n2C)C1=O`, the Potency entry in [1], in assay [3], in assay [19], in [4], in assay [6] and in assay [7] was “inactive” in each case. In addition, the Potency result in assay [8], in assay [9], in [10], in assay [12], in assay [13] and in [14] was “inactive” each time. In addition, the Potency entry in assay [15], in assay [16] and in [17] was “inactive” in each case. Also, in assay [2], the result was inactive. The activity change, positive = activation in assay [20] is -18.3% [at 42.5 µM]. In assay [11], the max response is -24.4%.
Consider `Nc1ccc(N=Nc2ccccc2)c(N)c1`, for which the Potency result in [1], in assay [6], in [7], in assay [8], in assay [12] and in [13] was “inactive” throughout. Moreover, the Potency entry in assay [14], in [15] and in assay [16] was “inactive” in each case. Moreover, the molecule was classed as inactive in assay [2]. The Potency in [3] is 98.6 µM (active); in assay [5] it was 42.7 µM (active); in [9] it was 42.7 µM (active); in assay [11], 38.1 µM (active).
With `N#[N+]c1ccc2c(S(=O)(=O)[O-])cccc2c1O`, the Potency entry in assay [1], in [3], in assay [19], in assay [4], in assay [5] and in [6] was “inactive” throughout. Also, the Potency entry in assay [7], in assay [8], in assay [9], in assay [10], in [12] and in [13] was “inactive” in each case. The Potency result in assay [14], in assay [15], in [16] and in assay [17] was “inactive” in each case. Also, the activity change, positive = activation in assay [20] is -0.985%. The max response in assay [11] is -19.6%.
As to `CN1CCCC(n2nc(Cc3ccc(Cl)cc3)c3ccccc3c2=O)CC1` (stereo unspecified), the Potency in [1] is 21.3 µM (active); in assay [9], 7.56 µM (active); in assay [11], 9.52 µM (active); in assay [13] it was 26.8 µM (active); in assay [15], 23.9 µM (active); in assay [16], 23.9 µM (active). The Potency result in [3], in [6], in [10] and in assay [17] was “inactive” throughout. Also, the activity change, positive = activation in [20] is -15.1% [at 42.5 µM].
`O=c1cc(-c2ccccc2)oc2cc(O)cc(O)c12`: the Potency result in [1], in assay [6], in assay [8], in assay [10], in assay [12] and in assay [13] was “inactive” each time. In addition, in assay [17], the Potency result was “inactive”.
In the case of `CCOc1ccccc1O[C@H](c1ccccc1)[C@H]1CNCCO1`, the Potency entry in assay [1], in [3], in [4], in [5], in [6] and in assay [7] was “inactive” each time. Further, the Potency result in assay [9], in assay [10], in [12], in [13], in assay [15] and in [17] was “inactive” each time. Also, in assay [2], the molecule was classed as inactive. Besides, the max response in assay [11] was 1.67%.
Consider `O=C1c2ccccc2C(=O)C1c1ccc(Br)cc1`, for which the Potency result in assay [1], in assay [3], in [19], in [4], in [5] and in [6] was “inactive” throughout. The Potency result in assay [7], in assay [8], in [9], in [10], in [12] and in assay [14] was “inactive” in each case. Moreover, the Potency result in assay [15], in assay [16] and in assay [17] was “inactive” in each case. The activity change, positive = activation in assay [20] was 99.8% [at 42.5 µM] (active). Besides, the max response in [11] was -7.99%.
On to `CN1C(=O)c2ccccc2C1=O`, for which the Potency result in assay [1], in assay [3], in assay [19], in assay [4], in assay [6] and in assay [7] was “inactive” throughout. Besides, the Potency entry in [8], in assay [9], in [10], in assay [12], in assay [14] and in assay [15] was “inactive” each time. In addition, the Potency result in assay [16] and in assay [17] was “inactive” throughout. In addition, the activity change, positive = activation in [20] is 1.36%.
As for `CCN(CC)CCNC(=O)COc1ccc(OC)cc1`, the Potency entry in assay [1], in [3], in assay [4], in assay [5], in assay [6] and in assay [8] was “inactive” in each case. Besides, the Potency entry in assay [9], in assay [10], in [12], in assay [13], in assay [15] and in assay [16] was “inactive” in each case. Besides, the Potency result in assay [17] is “inactive”. Moreover, the max response in assay [11] was 13.7%.
